Screening data deposited in PubChem BioAssay by several laboratories.
Only some compounds are listed: those with a hit (about 5.4% of all), similar ones and a draw of the others.
Granule exo inh = lytic granule exocytosis inhibition. inhibition, % at 10 µM. TALL-104 LAMP-1 surface exposure, flow cytometry; cells stimulated with thapsigargin and PMA. hit rate 0.66% among 360,000. AID 651702;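 active = inhibition above about 55%, limit read from the data; inconclusive = no clear call, values can overlap the other calls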
SMARCA2 activ = SMARCA2 function activation, primary screen | MG213 cells, MMTV-luciferase reporter, dexamethasone, overnight | activation, % at 9.1 µM | hit rate 1% among 370,000 | AID 652017; in the data active = activation above about 7.8%;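 also: 0% = vehicle wells and 100% = reference activator wells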
GASC-1 inh = human JMJD2C demethylase inhibition; GST-JMJD2C(1-420) H3K9me3 demethylation, DELFIA europium; inhibition, % at 2.35 µM; hit rate 0.069% among 330,000; AID 2099;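 active = more than half of a compound's replicate wells show inhibition beyond 50%, single wells judged on their own value; inconclusive = some, but no more than half, of replicates pass 50% inhibition; inactive = no replicate passes 50% inhibition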;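 also: signal counts dimethyl H3K9 product captured on neutravidin plate; 0% = median of DMSO wells and 100% = 0.3 times that DMSO median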
Target sequence (Q9H3R0 1-420 limits assumed): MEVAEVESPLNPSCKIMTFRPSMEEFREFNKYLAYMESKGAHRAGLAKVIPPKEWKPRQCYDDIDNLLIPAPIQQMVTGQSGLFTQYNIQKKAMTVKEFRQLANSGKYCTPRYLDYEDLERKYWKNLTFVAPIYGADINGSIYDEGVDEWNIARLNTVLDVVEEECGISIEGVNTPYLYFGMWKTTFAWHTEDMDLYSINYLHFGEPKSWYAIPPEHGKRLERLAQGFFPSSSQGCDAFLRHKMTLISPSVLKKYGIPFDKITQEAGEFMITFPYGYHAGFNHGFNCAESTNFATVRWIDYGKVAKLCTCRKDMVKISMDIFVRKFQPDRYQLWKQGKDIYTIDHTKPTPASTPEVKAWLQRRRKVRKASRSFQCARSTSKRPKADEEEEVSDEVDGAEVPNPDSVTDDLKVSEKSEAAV
PfM18AAP inh-1 = PfM18AAP enzyme inhibition | inhibition, % at 7.35 µM | recombinant PfM18AAP, H-Glu-NHMec fluorogenic cleavage | hit rate 1.2% among 290,000 | AID 1822;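 active = inhibition above the campaign mean inhibition over all tested compounds plus 3 SD, cut at about 28% in these data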;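 also: 0% = plate median of test compound wells and 100% = 2 mM ZnCl2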
MIN6 prolif-1 = induces beta-cell replication in MIN6 cells | proliferation, % at 10 µM | AID 2380 | hit rate 0.29% among 330,000 | MIN6 cells proliferation, ATPlite luminescence, 48 h; cells starved in 0.2% serum; 100% = growth in 10% serum;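 active = compounds whose signal lies at least 3.5 SD above the mean of all wells on their plate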;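 also: 0% = DMSO-treated cells in low-serum medium and 100% = 10% serum control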
ALR H2O2 inh = inhibitors of human sulfhydryl oxidase ALR | inhibition, % (concentration not given with the values) | P55789 | purified ALR, DTT oxidation, H2O2 HRP-luminol luminescence | hit rate 3.8% among 290,000;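 active = mean replicate inhibition above about 79%, with every replicate also reaching it, limit read from the data; inconclusive = only one of the two criteria met; inactive = mean below limit and not every replicate reaching it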
Target sequence (P55789 whole entry, looked up): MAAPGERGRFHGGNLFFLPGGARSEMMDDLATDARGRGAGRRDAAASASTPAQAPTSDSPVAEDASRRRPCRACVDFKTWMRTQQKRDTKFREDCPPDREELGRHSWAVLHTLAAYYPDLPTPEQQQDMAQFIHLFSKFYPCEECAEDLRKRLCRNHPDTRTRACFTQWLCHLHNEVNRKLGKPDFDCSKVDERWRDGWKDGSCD
PfM18AAP inh-2 = PfM18AAP inhibition, confirmation; shares compounds with PfM18AAP inh-1; recombinant PfM18AAP, H-Glu-NHMec fluorogenic cleavage; inhibition, % at 7.35 µM; hit rate 28% among 2,400;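 active = mean inhibition over replicate wells above the hit cutoff set for the earlier primary screen, cut at about 29% in these data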;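 also: 0% = median of test compound wells and 100% = 2 mM ZnCl2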
CTSL1 counter = counter-screen for PFM18AAP inhibitors: confirmation of human cathepsin L inhibitors; shares compounds with PfM18AAP inh-1; purified cathepsin L1, Z-Leu-Arg-MCA fluorescence; inhibition, % at 5.96 µM; 2,400 tested, under 10 active;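 active = average inhibition across replicates above the hit cutoff set in the earlier primary screen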;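 also: 0% = median of test compound wells and 100% = Z-Phe-Ala-diazomethylketone 1 µM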
MIN6 prolif-2 = MIN6 beta-cell replication induction, confirmed; shares compounds with MIN6 prolif-1; MIN6 beta-cell proliferation, ATPlite luminescence, 48 h; cells kept in 0.2% serum; scaled between 0.2% and 10% serum; proliferation increase, % at 50 µM; 920 tested, under 10 active; AID 463095;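 active = proliferation increase above 40% at any of the four tested concentrations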
Granule exo CP1 = blocks lytic granule exocytosis; TALL-104 cells, LAMP-1 externalization, flow cytometry; stimulated with PMA plus thapsigargin; hit rate 11% among 1,500; AID 651954; shares compounds with Granule exo inh; inhibition, % at 10 µM; in the data active = inhibition above about 60%;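 also: 0% = stimulated vehicle wells and 100% = unstimulated wells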
The depositor's hits bear a star; ? = inconclusive; . = no result given.

SMILES | Granule exo inh | SMARCA2 activ | GASC-1 inh | PfM18AAP inh-1 | MIN6 prolif-1 | ALR H2O2 inh | others
CCn1cc(C=C2C(=O)NC(=O)NC2=O)c2ccccc21 | -12.9 | 3.0 | -11.6 | 42.4* | -2.9 | 0.9 | PfM18AAP inh-2=38.3*;CTSL1 counter=-0.2
CCOc1cccc(CNCCc2c(C)[nH]c3ccc(OC(F)(F)F)cc23)c1O | 78.4* | -6.4 | -9.6 | 0.8 | -5.1 | 9.6 | Granule exo CP1=82.6*
Cc1cc(C)cc(N2C(=O)NC(=O)/C(=C\c3cccn3-c3ccccc3)C2=O)c1 | 25.9 | -2.3 | -2.5 | 5.3 | 0.0 | 51.2
COc1ccc(-c2cc(=O)c3c(OC)c(OC)c(OC)cc3o2)cc1 | -1.4 | 0.3 | 1.0 | 1.4 | 9.3* | -11.9 | MIN6 prolif-2=-2.0
Cc1cccc(C)c1-n1nnnc1C(c1cccs1)N1CCC2(CC1)C(=O)NCN2c1ccccc1 (stereo not given) | 1.1 | -4.5 | . | . | . | .
C=CCN1CCc2cccc3c2[C@H]1Cc1ccc(O)c(O)c1-3 | 83.6* | -0.3 | 1.3 | 62.0* | -5.0 | 99.5* | PfM18AAP inh-2=56.4*;CTSL1 counter=-5.3;Granule exo CP1=26.9
C=CCn1c(O)c(C(CC)=NCc2ccco2)c(=O)[nH]c1=O | 1.2 | -6.8 | ? | 3.9 | 6.2* | 0.8 | MIN6 prolif-2=0.5
COC(=O)Cn1cc(C=C2C(=O)NC(=O)NC2=O)c2ccccc21 | -33.2 | -1.3 | -3.8 | 48.6* | -1.0 | 5.5 | PfM18AAP inh-2=30.0*;CTSL1 counter=-7.3
Cc1ccc(-n2c(O)c(C=Nc3ccc(S(N)(=O)=O)cc3)c(=O)[nH]c2=O)cc1 | -4.8 | -4.1 | -15.5 | 0.3 | -3.9 | -1.7
CN1CCC(OC(=O)Cc2ccccc2)CC1 | -8.6 | -0.8 | -1.5 | -4.2 | 0.5 | -17.7
O=C1NC(=S)NC(=O)C1=Cc1cccn1-c1ccc(O)cc1 | 31.5 | 0.7 | ? | 33.9* | . | . | PfM18AAP inh-2=57.2*;CTSL1 counter=-2.2
CC/C(=N\NC(=O)c1ccccc1)c1c(O)n(C2CCCCC2)c(=O)[nH]c1=O | 14.7 | 5.2 | 5.2 | 2.1 | 11.6* | 60.6 | MIN6 prolif-2=-4.7
CC(=O)c1ccc(OC(NC(=O)c2ccco2)C(Cl)(Cl)Cl)cc1 (stereo not given) | 1.5 | 1.0 | 77.9 | -11.0 | 7.2* | -25.0 | MIN6 prolif-2=-0.7
O=c1[nH]c(=S)[nH]c(O)c1/C=C1/C=c2ccccc2=N1 | 8.1 | -3.7 | -4.5 | 43.5* | . | 20.7 | PfM18AAP inh-2=59.4*;CTSL1 counter=-2.8
CC/C(=N\NC(=O)c1ccccc1Cl)c1c(O)n(C2CCCCC2)c(=O)[nH]c1=O | -5.6 | 4.5 | 1.9 | 0.1 | -0.5 | 15.4
Oc1ccc(/C=N/NP(=S)(c2ccccc2)c2ccccc2)cc1O | 0.7 | -2.4 | -40.3 | 38.0* | -1.7 | 98.8* | PfM18AAP inh-2=0.9;CTSL1 counter=0.3
COc1cc2c(c(OC)c1OC)-c1ccc(SC)c(=O)cc1C(NC(C)=O)CC2 (stereo not given) | -4.6 | -2.9 | . | . | . | .
CS(=O)(=O)N1Cc2cc(Br)ccc2-n2nncc2C1 | . | 7.4 | . | . | . | .
O=C1NCN(c2ccccc2)C12CCN(C(CCc1ccccc1)c1nnnn1C1CCCCC1)CC2 (stereo not given) | 13.0 | -2.1 | . | . | . | .
NS(=O)(=O)c1ccc(N=Cc2c(O)n(-c3ccccc3)c(=O)[nH]c2=O)cc1 | -1.2 | 1.4 | -5.9 | 2.6 | 8.2* | -1.8 | MIN6 prolif-2=2.8
COc1cccc(-n2c(/C=C/c3ccccn3)nc3ccccc3c2=O)c1 | -2.6 | -1.8 | 17.4 | -10.1 | 8.5* | 0.4 | MIN6 prolif-2=-6.2
COc1ccc(C2SCC(=O)Nc3c2c(C)nn3-c2ccccc2)cc1 (stereo not given) | 0.6 | -1.1 | 9.7 | -12.2 | -3.5 | .
Nc1c(Br)cc2c3c(cccc13)-c1ccccc1-2 | . | -1.8 | . | . | . | .
COc1ccc(CNCCc2ccc3c(c2)OCO3)cc1Br | 35.8 | 0.8 | -5.5 | 5.8 | -3.0 | 0.6
CCOc1ccc(N)cc1 | 101.3* | -0.3 | . | . | . | . | Granule exo CP1=-12.2
SMILES | Granule exo inh | SMARCA2 activ | GASC-1 inh | PfM18AAP inh-1 | MIN6 prolif-1 | ALR H2O2 inh | others
CN1CCN(c2nc3ccccc3o2)CC1 | -1.4 | -1.3 | 4.4 | -10.5 | 7.3* | -0.3 | MIN6 prolif-2=-1.6
CCOc1ccc(N2C(=O)CC(=O)NC2=O)cc1 | -6.9 | -1.8 | 8.0 | -5.5 | 0.9 | -9.4
Cc1ccc(-n2nc(C)c3c2NC(=O)CSC3c2ccc3c(c2)OCO3)cc1 (stereo not given) | -0.4 | 1.8 | 0.2 | 35.1* | -4.0 | -3.7 | PfM18AAP inh-2=-17.9;CTSL1 counter=3.4
O=C1NC(=O)N(c2ccc3c(c2)OCO3)C(=O)/C1=C\c1ccsc1 | 13.3 | -3.8 | -24.0 | 33.4* | -1.0 | 37.3 | PfM18AAP inh-2=-58.6;CTSL1 counter=0.6
C[C@@H]1CN([C@H](C)CO)C(=O)CCCn2nncc2CO[C@@H]1CN(C)C(=O)Oc1ccc2ccccc2c1 | 1.1 | -0.7 | . | . | . | .
CCCCCCCSc1cc(OC)c(CCNC)cc1OC | 84.6* | 0.6 | -10.8 | 1.1 | -3.6 | -12.6 | Granule exo CP1=48.3
CCC(C)N1C(=O)NC(=O)C2(Cc3c(ccc4ccccc34)N(C)C2)C1=O (stereo not given) | 60.3* | -3.7 | -26.7 | -0.8 | 2.1 | 92.6* | Granule exo CP1=-10.7
Cc1cccc(-n2c(/C=C/c3ccccn3)nc3ccccc3c2=O)c1 | 4.4 | -0.8 | -7.1 | 1.4 | 1.4 | -9.0
Oc1ccccc1/C=N/NP(=S)(c1ccccc1)c1ccccc1 | -3.5 | -0.8 | 11.6 | -2.3 | -5.7 | -0.7
O=C(Nc1ccc(C(=O)O)cc1)Oc1ccc(N(CCCl)CCCl)cc1 | -7.7 | 3.6 | . | . | . | .
O=C(NCCN1CCC2(CC1)C(=O)NCN2c1ccccc1)c1cc(C(F)(F)F)ccc1C(F)(F)F | . | -1.9 | . | . | . | .
Cc1cc(C)c(S(=O)(=O)N2Cc3ccccc3-n3nncc3C2)c(C)c1 | 16.0 | -7.1 | . | . | . | .
O=S(=O)(c1cccc2ccccc12)N1Cc2ccccc2-n2nncc2C1 | 0.5 | -4.1 | . | . | . | .
CN1C(=O)CCS(=O)(=O)C1c1ccc(Cl)cc1 (stereo not given) | . | -4.4 | . | . | . | .
COc1ccc(Br)cc1CNCCc1ccc2c(c1)OCO2 | 58.9* | -1.3 | 2.7 | . | -3.5 | -5.7 | Granule exo CP1=-3.7
CC1=C(C(=O)O)N2C(=O)C(NC(=O)Cc3ccccc3)C2SC1 (stereo not given) | -2.9 | -0.5 | 0.0 | 47.8* | -0.7 | -9.3 | PfM18AAP inh-2=-16.8;CTSL1 counter=-0.8
Oc1ccc(/C=N/NP(=S)(c2ccccc2)c2ccccc2)c(O)c1O | -1.3 | -3.2 | -16.0 | 33.2* | -2.5 | 98.8* | PfM18AAP inh-2=-23.9;CTSL1 counter=3.7
CCC(NC(=O)OCc1ccccc1)P(=O)(Oc1ccccc1)Oc1ccccc1 (stereo not given) | . | -1.3 | . | . | . | .
